The values that follow come from PubChem BioAssay.

Experiment [1] concerns Plasmodium falciparum Sir2 (PF13_0152, Sir2A). The experiment can be described thus: Plasmodium falciparum Sir2A binding compounds – biochemical, small-molecule microarray, 635 nm fluorescence, primary screen (AID 1098).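 Further: score merges spot fluorescence intensity with its signal-to-noise ratio.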 The settings on record: fluorescence 635 nm, higher = more signal.
The nature of experiment [2]: probe aDKK1 binding to arrayed compounds – biochemical, biotinylated probe, 635/667 nm fluorescence, primary screen (AID 1099).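 Further: score merges 667nm spot fluorescence with signal to noise across triplicate slides; reference of the scale not given here.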 As to conditions: small-molecule microarray, higher = more signal.
Experiment [3] in a line: probe aCHRDL2 binding to arrayed compounds – biochemical, biotinylated probe, 635/667 nm fluorescence, primary screen (AID 1100). As to conditions: small-molecule microarray, higher = more signal.
Experiment [4] in a line: change in splice reporter luminescence, either direction, cell-based, HEK293, spliceosome inhibition project, primary screen (AID 1101).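 Further: HEK293 cells carrying a splicing-competent luciferase reporter gene; test concentration not given here.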 The settings on record: HEK293 splicing luciferase reporter, 24 h, higher = more signal, called active from +8 up or from −8 down.
The target in experiment [5] is Fibroblast growth factor 10 (Homo sapiens) (UniProt O15520). The experiment can be described thus: compounds binding fibroblast growth factor 10 – biochemical, small-molecule microarray, 635 nm fluorescence, primary screen (AID 1102). As to conditions: FGF10 binding, fluorescence 635 nm, higher = more signal.
Fibroblast growth factor 10 (Homo sapiens), sequence (O15520 whole entry, looked up): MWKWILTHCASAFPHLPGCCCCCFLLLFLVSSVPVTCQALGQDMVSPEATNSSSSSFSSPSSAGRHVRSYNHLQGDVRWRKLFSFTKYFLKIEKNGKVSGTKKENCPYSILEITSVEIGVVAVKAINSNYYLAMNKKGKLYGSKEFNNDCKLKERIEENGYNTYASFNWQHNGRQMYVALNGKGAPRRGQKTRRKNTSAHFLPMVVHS
Experiment [6] has as its system glycogen synthase kinase-3 (GSK3A per assay name; protocol says GSK3B). The experiment can be described thus: compounds binding glycogen synthase kinase-3 – biochemical, small-molecule microarray, 635 nm fluorescence, GSK3A, primary screen (AID 1103). Further: the record names both GSK3A and GSK3B. The settings on record: fluorescence 635 nm, higher = more signal.
Experiment [7] has as its target Epidermal growth factor receptor (Homo sapiens) (UniProt P00533). The experiment can be described thus: compounds binding epidermal growth factor receptor – biochemical, small-molecule microarray, 635 nm fluorescence, primary screen (AID 1104).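 Further: score merges 667 nm emission intensity with spot signal to noise over triplicate slides.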 As to conditions: EGFR binding, higher = more signal.
Experiment [8] has as its target Follistatin-related protein 3 (Homo sapiens) (UniProt O95633). The experiment can be described thus: compounds binding follistatin-related protein 3 – biochemical, small-molecule microarray, 635 nm fluorescence, primary screen (AID 1105).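 Further: score merges emission near 667 nm and signal to noise per printed spot across three slides.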 The settings on record: FSTL3 binding, higher = more signal.
In experiment [9] the target is Dickkopf-related protein 1 (Homo sapiens) (UniProt O94907). The experiment can be described thus: small molecules binding DKK1 protein – biochemical, small-molecule microarray, 635 nm fluorescence scan, primary screen (AID 1106).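 Further: score merges emission near 667 nm with signal to noise over three replicate slides.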 The settings on record: higher = more signal.
Dickkopf-related protein 1 (Homo sapiens), sequence (O94907 whole entry, looked up): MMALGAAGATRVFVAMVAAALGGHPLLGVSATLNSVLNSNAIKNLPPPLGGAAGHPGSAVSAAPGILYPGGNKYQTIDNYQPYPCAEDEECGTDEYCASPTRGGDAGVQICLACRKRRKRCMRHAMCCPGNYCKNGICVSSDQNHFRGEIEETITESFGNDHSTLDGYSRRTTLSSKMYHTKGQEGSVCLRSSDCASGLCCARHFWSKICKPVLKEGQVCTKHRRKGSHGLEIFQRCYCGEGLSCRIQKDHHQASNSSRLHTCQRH
The test system of experiment [10] is Inhibin beta A chain (activin A). The experiment can be described thus: small molecules binding activin A – biochemical, small-molecule microarray, 635 nm fluorescence scan, primary screen (AID 1107).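 Further: mouse activin A protein probed at 4.33 µg/mL on printed slides; score merges bound-protein fluorescence near 667 nm with spot signal-to-noise.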 The settings on record: INHBA, higher = more signal.

Activity calls are given as the source filed them.

Follistatin-related protein 3 (Homo sapiens), sequence (O95633 whole entry, looked up): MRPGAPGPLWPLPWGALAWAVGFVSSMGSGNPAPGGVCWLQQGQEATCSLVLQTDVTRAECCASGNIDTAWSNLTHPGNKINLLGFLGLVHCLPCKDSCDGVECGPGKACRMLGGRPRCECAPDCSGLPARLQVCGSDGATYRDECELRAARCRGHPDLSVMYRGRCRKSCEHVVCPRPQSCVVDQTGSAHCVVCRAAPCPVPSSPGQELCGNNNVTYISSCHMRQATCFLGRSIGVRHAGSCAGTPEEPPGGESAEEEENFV
Epidermal growth factor receptor (Homo sapiens), sequence (P00533 whole entry, looked up): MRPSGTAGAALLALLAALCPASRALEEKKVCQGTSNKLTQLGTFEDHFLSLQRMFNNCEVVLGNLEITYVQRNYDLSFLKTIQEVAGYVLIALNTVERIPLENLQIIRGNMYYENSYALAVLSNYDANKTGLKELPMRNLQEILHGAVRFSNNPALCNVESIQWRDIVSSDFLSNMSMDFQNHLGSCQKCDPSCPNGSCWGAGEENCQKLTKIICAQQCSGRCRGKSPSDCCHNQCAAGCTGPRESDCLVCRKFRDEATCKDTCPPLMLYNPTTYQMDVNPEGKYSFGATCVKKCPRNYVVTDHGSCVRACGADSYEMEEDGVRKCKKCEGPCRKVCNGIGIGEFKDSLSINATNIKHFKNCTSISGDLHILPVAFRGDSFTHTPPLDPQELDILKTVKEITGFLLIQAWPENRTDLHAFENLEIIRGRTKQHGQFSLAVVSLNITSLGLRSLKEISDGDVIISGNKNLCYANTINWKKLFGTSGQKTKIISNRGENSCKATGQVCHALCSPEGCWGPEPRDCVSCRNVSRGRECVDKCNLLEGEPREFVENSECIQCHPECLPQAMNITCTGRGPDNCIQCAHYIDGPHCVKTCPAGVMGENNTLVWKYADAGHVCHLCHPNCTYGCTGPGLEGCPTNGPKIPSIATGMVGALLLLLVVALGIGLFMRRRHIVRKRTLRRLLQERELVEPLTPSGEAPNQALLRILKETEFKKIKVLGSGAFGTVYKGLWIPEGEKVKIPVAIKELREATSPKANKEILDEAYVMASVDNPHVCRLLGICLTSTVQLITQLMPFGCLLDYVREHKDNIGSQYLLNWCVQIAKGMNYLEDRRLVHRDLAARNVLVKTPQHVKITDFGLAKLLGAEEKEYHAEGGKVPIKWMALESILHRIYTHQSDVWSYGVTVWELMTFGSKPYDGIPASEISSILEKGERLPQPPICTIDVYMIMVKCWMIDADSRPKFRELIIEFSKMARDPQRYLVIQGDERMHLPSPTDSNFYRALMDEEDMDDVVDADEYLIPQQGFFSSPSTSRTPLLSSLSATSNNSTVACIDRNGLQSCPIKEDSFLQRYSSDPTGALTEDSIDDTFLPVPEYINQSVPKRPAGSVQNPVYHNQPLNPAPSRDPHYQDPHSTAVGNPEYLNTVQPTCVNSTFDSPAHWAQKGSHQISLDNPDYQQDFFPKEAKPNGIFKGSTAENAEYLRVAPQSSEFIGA

Consider `CCOC(=O)NN=C1C[C@@H](O)[C@@H](O)[C@@H]2[C@@H]3C(=O)N([C@@H](C)c4ccccc4)C(=O)[C@@H]3CC[C@@H]12`, for which the composite z-score is 0.799 in experiment [1]; -0.315 in [2]; -0.677 in experiment [3]; 0.725 in [5]; 1.12 in [6]; 1.09 in experiment [7]. The composite z-score in experiment [8] was determined as 1.34; in experiment [9], 0.867; in experiment [10], 1.43. The z-score in [4] is 1.31 (inactive).
Regarding `COC(=O)CC=C[C@@H](C)[C@@H](C=NO[C@@H](C)c1cc(-c2c(C)cc(C)cc2C)no1)NS(=O)(=O)c1ccc(C)cc1`, the composite z-score was -0.775 in experiment [1]; 0.437 in experiment [2]; 0.969 in [3]; -1.93 in experiment [5]; -1.46 in experiment [6]; -1.16 in experiment [7]. In addition, the values for the composite z-score in [8], in experiment [9] and in experiment [10] were -1.83, -2.26 and 0.178, respectively. For the same compound, the z-score in [4] is -1.4 (inactive).
Consider `C[C@H]1CC[C@H]2C(=O)OC(CO)CN2[C@@H]1c1ccc(Br)cc1` (stereo not given in full), for which the composite z-score in experiment [1] was -0.273; in experiment [2], -0.28; in experiment [3] it was -0.0574; in experiment [5], 0.0323; in experiment [6], -0.536; in experiment [7] it was 0.242. Besides, the composite z-score is -0.34 in experiment [8], -0.241 in [9] and 0.757 in experiment [10]. Besides, the z-score in experiment [4] was -0.522 (inactive).
For the compound `CON=CC[C@@H]1C=C[C@H](OC(C)=O)[C@@H](COC(C)=O)O1`, the composite z-score is 0.0728 in experiment [1]; -0.146 in experiment [2]; -0.0937 in [3]; 0.277 in experiment [5]; 0.184 in [6]; 0.393 in [7]. Moreover, the composite z-score amounted to 0.727 in [8], 0.531 in experiment [9] and 1.68 in [10]. For the same compound, the z-score in experiment [4] was 0.079 (inactive).
As to `CCN1C(=O)[C@H]2[C@H]3[C@H](O)[C@H](O)CC(=NOCC(C)C)[C@@H]3CC[C@H]2C1=O`, the composite z-score in experiment [1] is 0.85; in [2], -0.0898; in experiment [3], -0.672; in [5], 0.546; in experiment [6], 1.24; in experiment [7], 0.767. Further, the values for the composite z-score in [8], in experiment [9] and in experiment [10] were 0.912, 0.797 and -0.599, respectively. Besides, in [4], the z-score was 0.272 (inactive).
Consider `COC(=O)[C@@H]1CC[C@H](C)[C@@H](c2ccc(C)cc2)N1C(=O)c1ccc(C=NO[C@@H](C)c2cn([C@H](CO)Cc3ccccc3)nn2)cc1`, for which the composite z-score in [1] is 1.03; in [2], -0.0212; in experiment [3], -0.925; in experiment [5], 1.09; in [6], 1.16; in experiment [7] it was 0.797. Further, the composite z-score is 1.17 in [8], 1.22 in experiment [9] and -0.116 in experiment [10]. Also, the z-score in experiment [4] was -0.746 (inactive).
For the compound `COC(=O)CC=C[C@@H](C)[C@@H](C=NOCC[C@@H]1C=C[C@H](OC(C)=O)[C@@H](COC(C)=O)O1)OC`, the composite z-score is 0.381 in experiment [1]; -0.0928 in experiment [2]; -0.546 in [3]; 0.933 in experiment [5]; 0.328 in experiment [6]; 0.498 in experiment [7]. Besides, the figures for the composite z-score in experiment [8], in experiment [9] and in [10] were 0.651, 0.556 and -0.3, respectively. The z-score in [4] was 1.21 (inactive).
As for `CO[C@H]1COC(=O)[C@@H](Cc2ccccc2)NC(=O)[C@@H](C)COC(=O)CCC[C@@H]1C`, the composite z-score was -0.0517 in [1]; -0.242 in [2]; -0.539 in experiment [3]; 0.517 in experiment [5]; -0.431 in experiment [6]; 0.304 in experiment [7]. Further, the composite z-score in [8] stood at 0.379; in experiment [9] it was 0.601; in experiment [10], 0.296. For the same compound, the z-score in experiment [4] is -0.498 (inactive).
`C=CC1=C[C@H](O)[C@@H]2O[C@@H]2C12OCCCO2`: the composite z-score is 0.139 in [1]; -0.296 in experiment [2]; -0.136 in experiment [3]; 0.351 in experiment [5]; 1.03 in experiment [6]; -0.547 in experiment [7]. The composite z-score in experiment [8] is -0.0047; in experiment [9], -0.137; in [10] it was 0.551. Moreover, the z-score in experiment [4] is 0.404 (inactive).
For `CCOC(=O)[C@H](CC(C)C)NC(=O)CCC1CC(OC(=O)NCCc2ccc(F)cc2)CC2(CCCC(COC(=O)NCCOc3ccccc3)O2)O1` (stereo not given in full), the composite z-score in experiment [1] is 1.4; in [2] it was -0.0843; in [3], -0.545; in experiment [5], 0.989; in experiment [6], 0.508; in experiment [7] it was 0.672. For the same compound, the composite z-score is 1.1 in experiment [8], 1.52 in experiment [9] and -0.0219 in experiment [10]. Moreover, the z-score in experiment [4] was 0.119 (inactive).
`CCOC(=O)[C@H](Cc1ccccc1)NC(=O)CCC1CC(OC(=O)NCc2cccc3ccccc23)CC2(CCCC(COC(=O)NCc3cccc(C(F)(F)F)c3)O2)O1` (stereo not given in full): the composite z-score was 0.532 in experiment [1]; -0.181 in experiment [2]; -0.172 in [3]; 0.152 in experiment [5]; -0.189 in [6]; -0.185 in experiment [7]. Also, the composite z-score in experiment [8] was -0.278; in [9], 0.025; in experiment [10], -0.151. The z-score in experiment [4] was -0.247 (inactive).
Turning to `CC(=O)O[C@H]1C2=CO[C@H](C)[C@H]3[C@H]4C5=C([C@H](O)[C@H]6O[C@H]6C5=O)[C@H](OC4C)[C@@]23C(=O)[C@@H]2O[C@@H]21` (stereo not given in full), the composite z-score was 1.74 in [1]; -0.238 in experiment [2]; -0.647 in experiment [3]; 0.916 in experiment [5]; -0.0987 in [6]; -0.121 in experiment [7]. In addition, the composite z-score was found to be 0.0068 in experiment [8], 0.538 in experiment [9] and 0.528 in experiment [10]. Further, the z-score in [4] was -4.6 (inactive).
On to `O=C1C=C[C@@H](O)[C@@H]2[C@@H]3C(=O)N(C[C@@H]4CCCO4)C(=O)[C@@H]3CC[C@@H]12`, for which the composite z-score in experiment [1] was 0.27; in experiment [2], -0.0602; in [3] it was -0.454; in experiment [5] it was 0.513; in experiment [6], 0.496; in experiment [7] it was 0.645. Moreover, the values for the composite z-score in experiment [8], in experiment [9] and in experiment [10] were 0.591, 1.17 and 0.451, respectively. The z-score in [4] was 0.186 (inactive).
